Consider 40 molecules from PubChem BioAssay (Tox21).

Calls of active or inactive are those of the source. The call rests on the fitted dose curve; in most records, active means well fitted curve in the direction sought with a large enough effect in the repeat runs; inconclusive means weak or mixed curves; inactive means flat fitted curve, though single readings scatter.

The test can be described thus: qHTS assay to test for compound auto fluorescence at 460 nm (blue) in HepG2 cell free culture (AID 720685). Particulars: Cell-free culture medium, blue autofluorescence 405/460 nm; series mostly up to 91.3 µM. An excerpt: U.S. Tox21 Program National Center for Advancing Translational Sciences [NCATS] NIH Chemical Genomics Center [NCGC] U.S. Environmental Protection Agency [EPA] National Institutes of Environmental Health Sciences [NIEHS] National Toxicology Program [NTP] U.S. Food and Drug Administration [FDA] Tox21 Assay Overview: Compound auto fluorescence often interferes with screening of the compound library against various biological targets and signaling pathways. Some of these compounds may have fluorophoric properties. Such properties may interfere with the assay outputs resulting in false positives and/or negatives. To decrease such complications and ensure the compound activities are relevant in terms of biological response, the Tox21 10K compound library was screened for auto fluorescence. From the fluorophores used as reporter signals in our screening assays, the auto fluorescence equivalencies of compounds against three fluorophores have been evaluated: Triamterene, Fluorescein and Rose Bengal sodium for blue, green and red fluorescence, respectively. The fluorescence intensities were measured using Excitation/Emission wavelengths at 405/460nm, 485/535nm and 540/590nm for blue, green and red labels, respectively. This assay includes the blue fluorescence data.
Tox21 Assay Protocol Summary: 5 uL of culture medium (MEM containing 10% FBS) per well was dispensed into black wall/clear bottom 1536-well plates using a Multidrop Combi Dispenser (ThermoFisher Scientific, Waltham, MA). After 23 nL compound or DMSO vehicle was transferred into assay plate by a pintool work station (Kalypsys, San Diego, CA), fluorescence intensities in the assay plates were measured by an Envision (PerkinElmer, Shelton, CT) plate reader using three labels for measuring blue, green and red fluorescence at […] 460, 535 and 590nm respectively.
For orientation: In qHTS, concentration-response curves come from the screen itself.
`COC(=O)C1=C(C)NC(C)=C(C(=O)OCCN(C)Cc2ccccc2)C1c1cccc([N+](=O)[O-])c1` (stereo not given): the result was inactive.
The value for `Cc1ccc2c(n1)Oc1ccc(C(C)C(=O)OCC(=O)N(C)C)cc1C2` (stereo not given) was “inactive”; that for `C[C@]12CC[C@H]3[C@@H](CCC4=CC(=O)CC[C@@]43C)[C@@H]1CC[C@@H]2C(=O)CO` was “inactive”.
`CCC(C)OC(=O)c1ccc(O)cc1` (stereo not given): the molecule was called inactive.
The value for `NC=O` was “inactive”; that for `CCC(C)c1ccccc1O` (stereo not given) was “inactive”; that for `O=C(/C=C/c1ccccc1)OCc1ccccc1` was “inactive”.
The value for `Nc1ncnc2nc[nH]c12` was “inactive”; that for `Cc1cc2nc3c(=O)[nH]c(=O)nc-3n(C[C@H](O)[C@H](O)[C@H](O)CO)c2cc1C` was “inactive”.
Under `CC(C)OC=O` stands “inactive”; under `CC(=O)C1(C)CC2=C(CCCC2(C)C)CC1C` (stereo not given), “inactive”.
`Cc1cccc(C(=O)O)c1`: the result was inactive.
For `CC(CCC(=O)O)(c1ccc(O)cc1)c1ccc(O)cc1`, the molecule was classed as inactive.
Under `C[C@]12CCC(=O)C=C1CC[C@@H]1[C@@H]2C(=O)C[C@@]2(C)[C@H]1CC[C@]2(O)C(=O)CO` stands “inactive”; under `CCCCCCCCCCCO`, “inactive”.
The value for `O=CCCCC=O` was “inactive”.
Under `CC1=CC2C3CC(C=C3C)C2C1` (stereo not given) stands “inactive”.
`O=C(Nc1ccc(Cl)cc1)Nc1ccc(Cl)c(Cl)c1`: the molecule was called inactive.
The value for `C=C(C)C1CC=C(C)CC1` (stereo not given) was “inactive”; that for `CN(C)C(=N)N=C(N)N` was “inactive”; that for `O=CCc1ccccc1` was “inactive”.
Under `CCCC(=O)O` stands “inactive”.
Under `COc1ccc(OC)c(C(O)CNC(=O)CN)c1` (stereo not given) stands “inactive”.
Take `O=C(c1ccccc1)c1ccccc1O`: the molecule was classed as inactive.
The value for `C#C[C@]1(O)CC[C@H]2[C@@H]3CCC4=Cc5oncc5C[C@]4(C)[C@H]3CC[C@@]21C` was “inactive”; that for `Cc1ccc(C)c(O)c1C` was “inactive”; that for `Nc1ccc(S(=O)(=O)Nc2cnc3ccccc3n2)cc1` was “inactive”.
Consider `O=C=Nc1ccc(Cc2ccc(N=C=O)cc2)cc1`, for which the molecule was called inactive.
The value for `O=C1c2cccc(O)c2C(=O)c2c(O)cccc21` was “inactive”; that for `CCOC(=O)C(C#N)=C(c1ccccc1)c1ccccc1` was “inactive”.
The value for `Cc1ncc[nH]1` was “inactive”; that for `c1cc(N(CC2CO2)CC2CO2)ccc1OCC1CO1` (stereo not given) was “inactive”.
Consider `COC(=O)c1ccccc1`, for which the molecule was called inactive.
Under `O=[N+]([O-])c1ccc2c(c1)Cc1ccccc1-2` stands “inactive”.
Consider `O=C(Nc1ccc([N+](=O)[O-])cc1Cl)c1cc(Cl)ccc1O`, for which the molecule was classed as inactive.
Under `O=C(OCc1ccccc1)c1ccccc1O` stands “inactive”.
Under `CN(C)CCC=C1c2ccccc2CCc2ccccc21` stands “inactive”.
The value for `CC(C)(C)NC(=O)[C@H]1CC[C@H]2[C@@H]3CC[C@H]4NC(=O)C=C[C@]4(C)[C@H]3CC[C@]12C` was “inactive”; that for `COc1ccccc1/C=C/C=O` was “inactive”.
As to `Cc1c(C(N)=O)cc([N+](=O)[O-])cc1[N+](=O)[O-]`, the molecule was classed as inactive.
